Test results as given in the supplement of paper PMC3545927.
Some of the results follow. The hit rate among all sequences tested is not known here.

Molecular target: furin, P09958
Experiment: furin cleavage Z-score vs untreated control; higher = more cleavage, active = 3.5 or more, inactive = 1 or less, 8 variable residues between constant flanks
Method in brief: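 Sequencing of released DNA, tagged with adapters by PCR, gave read counts used as abundance. That DNA was freed when purified furin cut N-terminally bead-bound 8-mer peptides fused to a cDNA oligonucleotide, in 0.01 ml reactions at 1:10 enzyme:substrate in 50 mM HEPES pH 7.5 with CaCl2 and NaCl, lasting 7.5, 15 or 30 min. The cleavage Z-score was the lowess-adjusted log count versus furin-free reactions, scaled by median absolute deviation.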

Chain of furin, P09958 (P09958 whole entry): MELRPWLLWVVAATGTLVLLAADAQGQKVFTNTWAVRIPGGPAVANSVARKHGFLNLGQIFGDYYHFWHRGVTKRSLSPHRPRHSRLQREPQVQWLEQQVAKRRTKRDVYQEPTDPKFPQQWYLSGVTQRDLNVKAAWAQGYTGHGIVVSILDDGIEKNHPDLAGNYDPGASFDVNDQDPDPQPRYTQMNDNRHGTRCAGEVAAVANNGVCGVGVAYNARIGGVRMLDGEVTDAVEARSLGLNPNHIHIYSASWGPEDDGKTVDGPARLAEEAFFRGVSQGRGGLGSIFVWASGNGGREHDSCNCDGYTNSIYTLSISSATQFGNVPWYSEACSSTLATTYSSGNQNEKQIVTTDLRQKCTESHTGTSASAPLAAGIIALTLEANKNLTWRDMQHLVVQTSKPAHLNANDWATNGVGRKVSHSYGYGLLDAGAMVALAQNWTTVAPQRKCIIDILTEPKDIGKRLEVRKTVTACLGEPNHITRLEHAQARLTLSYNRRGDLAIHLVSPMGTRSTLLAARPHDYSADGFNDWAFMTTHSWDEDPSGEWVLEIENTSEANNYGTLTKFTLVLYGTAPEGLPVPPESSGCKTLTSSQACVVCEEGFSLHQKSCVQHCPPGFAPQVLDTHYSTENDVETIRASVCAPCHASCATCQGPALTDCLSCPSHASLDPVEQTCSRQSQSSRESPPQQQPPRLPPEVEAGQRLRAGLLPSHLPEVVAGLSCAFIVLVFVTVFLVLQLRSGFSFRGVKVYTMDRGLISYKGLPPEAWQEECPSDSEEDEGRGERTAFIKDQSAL

Sequence	furin cleavage Z-score (7.5 min)	furin cleavage Z-score (15 min)	furin cleavage Z-score (30 min)
CARERRWQDVAGNASASA [FS-1698]	-0.457 (inactive)	0.122 (inactive)	1.79
CARQMRSVDVAGNASASA [FS-3039]	2.09	3.9 (active)	5.69 (active)
CARRKKILDVAGNASASA [FS-3049]	0.884 (inactive)	0.207 (inactive)	-1.99 (inactive)
CARQMRSASIAGNASASA [FS-2400]	0.584 (inactive)	2.25	4.94 (active)
CARKWRSWKVAGNASASA [FS-2274]	1.07	1.35	0.0619 (inactive)
CAVVCCSMSIAGNASASA [HC2084]	-0.331 (inactive)	-1.27 (inactive)	0.12 (inactive)
CAEKMALYDVAGNASASA [HC1456]	0.218 (inactive)	-0.51 (inactive)	0.171 (inactive)
CARQNRSRSIAGNASASA [FS-2362]	-0.846 (inactive)	0.141 (inactive)	-0.0686 (inactive)
CARVTRSLDVAGNASASA [FS-3127]	5.89 (active)	8.68 (active)	7.6 (active)
CAGGDIYHSVAGNASASA [HC1649]	-1.03 (inactive)	-0.366 (inactive)	-0.802 (inactive)
CASSPCSAHLAGNASASA [HC2497]	0.244 (inactive)	0.911 (inactive)	0.262 (inactive)
CAAVLTSMLTAGNASASA [HC1245]	-1.15 (inactive)	1.56	0.027 (inactive)
CANWQRARRFAGNASASA [FS-912]	3.9 (active)	4.91 (active)	5.21 (active)
CARSNRQLGIAGNASASA [FS-2185]	0.465 (inactive)	-0.691 (inactive)	0.216 (inactive)
CAVSRRSRGIAGNASASA [FS-2857]	1.63	3.08	4.54 (active)
CANFHKARRFAGNASASA [FS-1143]	-0.34 (inactive)	-0.616 (inactive)	-0.0235 (inactive)
CAVSRRARRFAGNASASA [FS-1436]	10.2 (active)	11.6 (active)	10.4 (active)
CAVSKRHVRIAGNASASA [FS-2114]	-0.647 (inactive)	1.47	2.71
CAAAAAAAAAAGNASASA [NE2]	2.09	0.496 (inactive)	2.15
CAAAARARRFAGNASASA [FS-1108]	2.41	5.92 (active)	6.24 (active)
CANWQKLETFAGNASASA [HC1037]	0.812 (inactive)	-1.06 (inactive)	0.807 (inactive)
CATAFVGAGLAGNASASA [HC1074]	-0.799 (inactive)	-0.776 (inactive)	-1.06 (inactive)
CAGVRLHRFAAGNASASA [HC1224]	-0.592 (inactive)	-0.925 (inactive)	-0.313 (inactive)

Sequence	furin cleavage Z-score (7.5 min)	furin cleavage Z-score (15 min)	furin cleavage Z-score (30 min)
CAQKKVTFDRAGNASASA [HC1395]	-0.415 (inactive)	-0.119 (inactive)	-0.531 (inactive)
CAKYIMTCMSAGNASASA [HC982]	-1.5 (inactive)	-0.454 (inactive)	-2.07 (inactive)
CAGEVQIVSTAGNASASA [HC689]	-0.7 (inactive)	0.651 (inactive)	-0.62 (inactive)
CAYPGHITGHAGNASASA [HC315]	0.244 (inactive)	-0.868 (inactive)	0.3 (inactive)
CAESENKVVIAGNASASA [HC1283]	-1.56 (inactive)	-1.01 (inactive)	-1.31 (inactive)
CATLERRKRSAGNASASA [FS-1172]	11.2 (active)	9.64 (active)	8.54 (active)
CACQCRFFRSAGNASASA [FS-1313]	0.733 (inactive)	-1.88 (inactive)	-0.461 (inactive)
CAMEVLRKRSAGNASASA [FS-911]	-0.513 (inactive)	-0.258 (inactive)	0.754 (inactive)
CACCCRRKRSAGNASASA [FS-118]	7.96 (active)	7.28 (active)	6.41 (active)
CAGKELRKRSAGNASASA [FS-998]	6.16 (active)	6.24 (active)	6.7 (active)
CALPIRRKRSAGNASASA [FS-1028]	13 (active)	13.8 (active)	9.29 (active)
CAKVKANLLSAGNASASA [HC1409]	0.199 (inactive)	-1.82 (inactive)	-0.858 (inactive)
CADYMEECSQAGNASASA [HC1809]	0.775 (inactive)	0.374 (inactive)	-0.614 (inactive)
CAMEQCSQHLAGNASASA [HC1722]	2.51	1.08	0.422 (inactive)
CANGTMRIVGAGNASASA [HC1181]	0.253 (inactive)	1.69	-0.0933 (inactive)
CAEVVTITWVAGNASASA [HC145]	-0.85 (inactive)	0.512 (inactive)	-0.407 (inactive)
CAIFRAAVCTAGNASASA [HC750]	-0.737 (inactive)	-0.718 (inactive)	-0.0235 (inactive)
CACCSMSYSWAGNASASA [HC1370]	0.447 (inactive)	-0.385 (inactive)	0.225 (inactive)
CASNGRRKRSAGNASASA [FS-1570]	11 (active)	11.1 (active)	9.24 (active)
CADRHFRKRSAGNASASA [FS-925]	9.05 (active)	11.3 (active)	9.58 (active)
CAERRKRKRSAGNASASA [FS-1119]	11.5 (active)	11.6 (active)	9.13 (active)
CATLARRKRSAGNASASA [FS-1423]	11.4 (active)	11.2 (active)	9.32 (active)
